RORg inh: ROR gamma (mouse) transcription inhibition | Drosophila S2 Gal4-RORgamma UAS-luciferase reporter, 20 h | 5.4% of 310,000 active | Potency, µM (doses to about 53.6 µM), hits mostly inhibitors | AID 2551 | P51450; further: nearly all actives have a fitted effect of over 60% in size
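Schneider cells (Drosophila), stable Gal4 DBD–ROR gamma + UAS-luc; 1 hr cmpd preincubation; Cu2+ induction 700 uM final; 20 hr ambient; luminescence.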
ALOX12 inh: inhibitors of human 12S-lipoxygenase ALOX12 | Potency, µM (doses to about 108 µM), usual class: inhibitors | P18054 | purified 12hLO, xylenol orange hydroperoxide absorbance | 1.1% of 580,000 active
Target sequence (P18054 whole entry, looked up): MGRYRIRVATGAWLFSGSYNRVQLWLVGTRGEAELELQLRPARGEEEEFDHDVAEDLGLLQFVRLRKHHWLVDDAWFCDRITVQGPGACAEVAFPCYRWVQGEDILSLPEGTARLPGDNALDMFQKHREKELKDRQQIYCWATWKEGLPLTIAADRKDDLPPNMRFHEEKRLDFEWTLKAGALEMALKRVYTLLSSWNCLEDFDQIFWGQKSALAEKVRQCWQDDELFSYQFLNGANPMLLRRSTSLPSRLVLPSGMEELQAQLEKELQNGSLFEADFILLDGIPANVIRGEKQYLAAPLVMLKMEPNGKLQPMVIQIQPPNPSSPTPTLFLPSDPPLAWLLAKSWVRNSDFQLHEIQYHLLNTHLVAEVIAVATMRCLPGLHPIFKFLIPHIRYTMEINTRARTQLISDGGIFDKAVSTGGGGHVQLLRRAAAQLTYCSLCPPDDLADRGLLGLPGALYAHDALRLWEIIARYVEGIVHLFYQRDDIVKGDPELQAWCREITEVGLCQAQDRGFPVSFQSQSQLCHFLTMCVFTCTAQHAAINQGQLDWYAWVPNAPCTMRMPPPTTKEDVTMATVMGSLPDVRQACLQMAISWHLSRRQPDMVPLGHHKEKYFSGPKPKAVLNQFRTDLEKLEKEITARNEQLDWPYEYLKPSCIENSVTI
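Purified human 12hLO at 150 nM in 25 mM Hepes, 0.01% Triton X-100, pH 7.0, preincubated 15 min at room temperature with compound. Reaction started with 40 uM arachidonic acid, 30 min at room temperature. Hydroperoxide measured by Fe-xylenol orange, 573/405 nm absorbance ratio.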
ELG1 DNA repair: inhibitors of ELG1-dependent DNA repair in HEK293T cells; AID 504467; Potency, µM (series often up to 46.1 µM), hits mostly inhibitors; HEK293T ELG1-luciferase reporter, luminescence, 16 h; DNA damage induced by 5-fluorouridine; 2.3% of 330,000 active; further: nearly all actives have a fitted effect of over 55% in size
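Reporter activity after DNA damage by 5-fluorouridine is monitored. Compound-treated cells incubate 16 hr at 37 °C, then ONE-Glo is added for 30 min before luminescence reading.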
VP16 counter: counter-screen for ROR gamma inhibitors: Gal4-VP16 reporter. Drosophila S2 Gal4-VP16 UAS-luciferase, luminescence, 20 h. Potency, µM (titrated, usually from 53.6 µM), usual class: inhibitors. 3.5% of 310,000 active;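 further: Gal4-VP16 expression switched on by copper sulfate through the metallothionein promoter; nearly all actives have a fitted effect of over 50% in size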
TDP1 cell CPT: growth inhibition of DT40 Tdp1-/-;hTDP1 cells with camptothecin (screen for TDP1 inhibitors); chicken DT40 Tdp1-/-;hTDP1 cells + 20 nM CPT, ATP luminescence, 48 h; Potency, µM (titrated, usually from 46.2 µM), most hits filed as inhibitors; 12% of 420,000 active; AID 686979; further: nearly all actives have a fitted effect of over 55% in size
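Chicken DT40 Tdp1-/- cells stably complemented with human TDP1 were seeded at 400 cells/well in medium containing 20 nM camptothecin, exposed to pin-transferred compounds, and grown at 37 °C for at least 48 hr. Viability was read as ATP luminescence.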
TDP1 cell noCPT: qHTS for Inhibitors of human tyrosyl-DNA phosphodiesterase 1 (TDP1): qHTS in cells in absence of CPT; DT40 Tdp1-/- hTDP1 cells, no CPT, ATP luminescence, 48 h; Potency, µM (doses to about 46.2 µM), usual class: inhibitors; 15% of 420,000 active; AID 686978, 2013; further: nearly all actives have a fitted effect of over 55% in size
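Camptothecin absent (DMSO only). Human TDP1-complemented DT40 knockout cells, 400 cells/well, 37 °C for minimum 48 hr; ATP measured via CellTiter-Glo, 30 min dark incubation, luminescence.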
A number is an active result; i = inactive; ? = inconclusive; nt = no result given; [ ] = dose if it differs, or a comment. An excerpt weighted towards active compounds, which were near 15% of everything screened. The call rests on the fitted dose curve; in most records, active means well fitted curve in the direction sought with a large enough effect; inconclusive means small, poorly fitted or top-dose-only effect, or another doubt; inactive means no such curve, though single readings can be large; an effect the other way counts as inactive or inconclusive.

SMILES | RORg inh | ALOX12 inh | ELG1 DNA repair | VP16 counter | TDP1 cell CPT | TDP1 cell noCPT
Cc1nn(-c2ccc(F)cc2)c(C)c1CNC(=O)c1ccc(-n2cc(NC(=O)c3ccoc3)cn2)cc1 | nt | i | nt | nt | i[9.04 µM] | 12µM
Fc1ccccc1CN1CCCN(C(=S)Nc2cccc(Cl)c2)C1 | 7.08µM | ? | i | ? | ? | ?
COc1ccc2[nH]c3c(c2c1)CCNC31CCNCC1 | nt | i | nt | nt | nt | nt
O=C(NC12CC3CC(CC(C3)C1)C2)C12CC3CC(C1)CC(n1cnc(Cl)n1)(C3)C2 | i | i | i | i | 21µM | 16µM
COc1ccc(-c2csc3ncnc(N4CCN(c5ccc(OC)cc5)CC4)c23)cc1 | i | i | ? | i | 23µM | 13µM
CCOc1ccccc1N1CC(c2nc3ccccc3n2CCOc2ccc(OC)cc2)CC1=O (stereo not drawn) | nt | i | nt | nt | ? | 18.4µM
CC(C)c1ccc(C(=O)N2CC(C(=O)NCCc3ccncc3)C3(CCOCC3)C2)cc1 (stereo not drawn) | nt | i | nt | nt | nt | nt
COc1ccc(OCC(=O)Nc2ccc3c(=O)c4cccc(F)c4oc3c2)cc1 | nt | i | nt | nt | nt | nt
COc1ccc2[nH]c(C(=O)N3CCC(CO)(Cc4cccc(C(F)(F)F)c4)CC3)c(C)c2c1 | ? | ? | i | i | ? | 21µM
CC(C)Oc1ccc2ccccc2c1/C=C(\C#N)c1nc2ccccc2[nH]1 | nt | i | nt | nt | nt | nt
Cc1cc(C)n(-c2ccc(C(=O)Nc3cc(S(=O)(=O)N(C)C)ccc3Cl)cc2)n1 | i | ? | ? | i | 16µM | ?
O=C(NCCC1CCCCN1S(=O)(=O)c1ccccc1)C(=O)NC1CCCC1 (stereo not drawn) | nt | i | i | nt | i | ?
Cc1c(C(=O)N(Cc2nccn2C)C(C)C)oc2c(F)cccc12 | i | i | i | i | ? | i
CCCCNC(=S)NCc1ccc2[nH]c(C)cc2c1 | 10µM | ? | i | ? | ? | ?
C[C@]12C(=O)N(c3ccc(F)cc3)C(=O)N1[C@@H]1c3ccccc3OC[C@@H]1[C@H]2c1ccccc1 | i | i | i | i | ? | 18µM
CN(C(=O)COC(=O)c1ccc(C(C)(C)C)cc1)C1CCS(=O)(=O)C1 (stereo not drawn) | nt | i | i | nt | i | i
CCOC(=O)C1(CCCc2ccccc2)CCN(C(=O)CCN2CCCCC2=O)CC1 | ? | i | i | i | ? | 16.4µM
CCn1nc(C)cc1C(=O)N1CCCC(C(=O)c2ccc3ccccc3c2)C1 (stereo not drawn) | ? | i | ? | i | 11.6µM | 7.31µM
O=C(NCc1nnc2ccc(-c3ccccc3)nn12)c1ccco1 | nt | i | nt | nt | nt | nt
CCOC(=O)c1cc(-c2ccccc2)n(CC(=O)N(C)c2ccc(OC)cc2)c1C | nt | i | nt | nt | ? | 23.1µM
COc1ccc(OC)c(/C(O)=C/C(=O)C(=O)Nc2ccccc2OC)c1 | i | i | i | i | ? | 18µM
Cc1cc2nc(-c3ccccc3)c(CC(C)(C)C)n2c(C)c1Br | nt | i | nt | nt | 15µM | 18µM
CCOC(=O)c1c(S(=O)(=O)N2CCCC(C(=O)Nc3ccc(C)cn3)C2)c(C)n(C)c1C (stereo not drawn) | i | i | i | i | ? | ?
COc1ccc(NC(=S)Nc2ccc(OCc3ccccc3)cc2)c(OC)c1 | 7.1µM | 35µM | i | 7.1µM | 21µM | 26µM
CCNC(=O)c1cccnc1OC1CCN(C(=O)c2cc(C)ccc2C)C1 (stereo not drawn) | nt | i | nt | nt | nt | nt
CC[C@H](CO)Nc1nc(Nc2cccc(Cl)c2)c2ncn(C(C)C)c2n1 | ? | i | 7.3µM | 3.2µM | 9.2µM | 9.2µM
c1cncc(-c2nc(NCC3COc4ccccc4O3)c3ccccc3n2)c1 (stereo not drawn) | i | ? | 14.6µM | i | 18.4µM | ?
O=C(Nc1ccc2c(ccn2CCN2CCOCC2)c1)C1CCC1 | nt | i | nt | nt | nt | nt
Cc1ccccc1N/N=C/c1sc(=O)n(Cc2cccc(C(=O)O)c2)c1Cl | i | ? | i | i | ? | 21µM
O=C(Oc1ccc2ccccc2c1)C1(c2ccccc2)CC1 | nt | i | nt | nt | nt | nt

Source: PubChem (National Center for Advancing Translational Sciences (NCATS))
